PMC13494018
Unmarked numbers belong to inactive results. The rule behind the calls is not given here.

B1: design_488_244881a1-ba0c-4c08-ad9c-1f64cf93580a_2241_dldesign_0_cycle1_af2pred (protein)
chain: GAALLAQAQALMKAANATAAAGDTATAAAAWADAAKKLAELAKEAAKEDPAYAATIQAMADMSKYIAEQAKA
B2: design_488_244881a1-ba0c-4c08-ad9c-1f64cf93580a_1793_dldesign_0_cycle1_af2pred (protein)
chain: EAEELLARARAVEERGAELAAAAEALASVPGAASLKAHVAQALRAAQQAREAVADPEEATRLLRAAEASLRNAELVLEGMKIQAA
B3: design_488_244881a1-ba0c-4c08-ad9c-1f64cf93580a_2117_dldesign_0_cycle1_af2pred (protein)
chain: AAEEFAKKEAEKAAEVAKTGTPEEAKKAATKLAKKVADAFGVGEALRMLAIAMKMVADDPAKVAAMRAAAAEVQRAAL
B4: design_488_244881a1-ba0c-4c08-ad9c-1f64cf93580a_1769_dldesign_0_cycle1_af2pred (protein)
chain: GEEAKKLKEKADELFAKAKAVLEDPTATKEELTEAAIYASEAAVLYLKAAGLASPEEREEYLKKAVEASKIAIELAAKA
B5: design_488_244881a1-ba0c-4c08-ad9c-1f64cf93580a_2213_dldesign_0_cycle1_af2pred (protein)
chain: AEAQAALIAAKGYYYLAQSYYTHVANNPSLPAEEKKQAAKNAKEAAEKAEEYAKKAGPEAQPYAEKAKKYAEETKKLAEEYA
B6: design_488_244881a1-ba0c-4c08-ad9c-1f64cf93580a_1486_dldesign_0_cycle1_af2pred (protein)
chain: SAAGQLALDTAKTFMQQAKELAKQDPQLALAALQSAKLAADGAIADPATAAQGKALKAEVKAQEAAVKAAAAAAA
B7: design_488_244881a1-ba0c-4c08-ad9c-1f64cf93580a_1921_dldesign_0_cycle1_af2pred (protein)
chain: DKATLAAQAQAVVNATKIAVEAAEKAIKEGDKEAAKKAAEGLKQMVEVAEAMAKQLEAAGADQAVIDAVKEAAEAAKKAAEKAEKFA
B8: design_610_f34cc193-997c-4684-af32-2a8002718429_112_dldesign_0_cycle1_af2pred (protein)
chain: MEEVKEEVIKVIEEAAAKAKKAIEADPSTAWAHASAAYATASKAIIANAPKLSPEEMTEVGEVFLKNMKELTEHAKAVAAA
B9: design_488_244881a1-ba0c-4c08-ad9c-1f64cf93580a_2417_dldesign_0_cycle1_af2pred (protein)
chain: SAALEAAKQAYDDAAKAAEEAAKDPAVAETAAAAKKSLKAFADEMTAFIKASTDEADKQAAADTLKLYAKNITNQLKAAAAAA
B10: design_488_244881a1-ba0c-4c08-ad9c-1f64cf93580a_1644_dldesign_0_cycle1_af2pred (protein)
chain: KEAVVREAGEALEELLRYASRIDPAEGARLVAEASRILRQAVLGDEEEAEEARERVERLREEARERAEAA
B11: design_488_244881a1-ba0c-4c08-ad9c-1f64cf93580a_2479_dldesign_0_cycle1_af2pred (protein)
chain: SEEYIKEAEKLLKEAKEVAAVAKASGDPVALRGAAAFADAVKQVALAKAKKASEEVAKKLEEIAKEAEKLAKELRAAAAA
B12: design_488_244881a1-ba0c-4c08-ad9c-1f64cf93580a_2145_dldesign_0_cycle1_af2pred (protein)
chain: MKEEEVEKKIEEAAKIAGITMRVLKKLLPDDPFLATQLAMKVAVELGKKVGELAGSEEVEKRAYEAAIEAMMKAAV
B13: design_488_244881a1-ba0c-4c08-ad9c-1f64cf93580a_2450_dldesign_0_cycle1_af2pred (protein)
chain: AEERERLTEKARLALEAAESLVAEAERTSPERAAALARSALRFAAEAERYAKEAGDEEIAARAREVRARAEAIL
B14: design_488_244881a1-ba0c-4c08-ad9c-1f64cf93580a_2073_dldesign_0_cycle1_af2pred (protein)
chain: GSMEELKERAKRIFEEANRVLARASRVATANPAALPLASRAIAEAVRAQELANEALKTDPETGKELLERAEEELREARRYLEEAEAA
B15: design_610_f34cc193-997c-4684-af32-2a8002718429_113_dldesign_0_cycle1_af2pred (protein)
chain: AAAAAAAAEKAAAVAAIKEIAEAAKAHAATVGFRALAASAATVVRLAEQGLWTPEGVKKALEVLKAIYEAELAALKAAAA
B16: design_488_244881a1-ba0c-4c08-ad9c-1f64cf93580a_1807_dldesign_0_cycle1_af2pred (protein)
chain: AEEEESRRRAEGAKAFLDQILAAAQASASNPAALAALAASAEANAKSVAAAASPEYAKEVRDYAAKVVAQINALAA
B17: design_488_244881a1-ba0c-4c08-ad9c-1f64cf93580a_1684_dldesign_0_cycle1_af2pred (protein)
chain: AAATAQAKADAAKAKAAVESGQDTSALATGHLLRAYSLDPAVADATLAELKALAAGRGTAVATQAIANFAAGVA
B18: design_488_244881a1-ba0c-4c08-ad9c-1f64cf93580a_2397_dldesign_0_cycle1_af2pred (protein)
chain: AVAAAEQRVKEAAAKVAKALADEPFDVIYAAIMKEGEKIGKETGLEKQIKAEAVKEAQAAFVARAKAQIAAA
B19: design_488_244881a1-ba0c-4c08-ad9c-1f64cf93580a_1954_dldesign_0_cycle1_af2pred (protein)
chain: AAAQEVAQTAAIMDAALIAAKQSPELLKEMMDVAVAHTKASADPAATLAVLKEKAAKIAEEGTPEAAKIAKAAVAEAA

Molecular target: CD276, Q5ZPR3
Sequence (Q5ZPR3 whole entry): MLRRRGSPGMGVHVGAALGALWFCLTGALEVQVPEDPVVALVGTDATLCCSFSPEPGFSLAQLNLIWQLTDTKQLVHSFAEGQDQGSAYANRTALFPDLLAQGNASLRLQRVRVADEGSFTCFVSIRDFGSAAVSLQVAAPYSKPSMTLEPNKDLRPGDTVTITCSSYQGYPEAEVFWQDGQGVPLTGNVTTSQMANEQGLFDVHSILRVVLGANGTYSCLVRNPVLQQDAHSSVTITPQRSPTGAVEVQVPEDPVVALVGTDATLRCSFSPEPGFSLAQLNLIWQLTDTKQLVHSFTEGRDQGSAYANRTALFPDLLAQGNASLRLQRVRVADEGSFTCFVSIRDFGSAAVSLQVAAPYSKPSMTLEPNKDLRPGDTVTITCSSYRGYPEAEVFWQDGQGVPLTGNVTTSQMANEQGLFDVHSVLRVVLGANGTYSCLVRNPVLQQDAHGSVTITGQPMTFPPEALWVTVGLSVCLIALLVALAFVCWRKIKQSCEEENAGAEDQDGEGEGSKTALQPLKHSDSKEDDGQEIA

Binder | binding in a display sort
B1 | not found
B2 | not found
B3 | not found
B4 | not found
B5 | not found
B6 | not found
B7 | not found
B8 | not found
B9 | not found
B10 | not found
B11 | not found
B12 | not found
B13 | binds (active)
B14 | not found
B15 | not found
B16 | not found
B17 | not found
B18 | not found
B19 | not found
